The text below walks through data of PubChem BioAssay AID604 (The Scripps Research Institute Molecular Screening Center, 2007).

Hit rate of the full screen: of about 60,000 compounds, about 210 (0.35%) were called active. What follows is part of a selection rich in actives, with near analogues and random picks from the rest. Unmarked numbers belong to inactive results.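 The calls were made as follows: active = inhibition above the screen-wide mean inhibition plus 3 SD (cut at about 18% in these data); inactive = the rest.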

The target in this assay is Rho-associated protein kinase 2 (Homo sapiens) (UniProt O75116). Briefly: inhibitors of human ROCK2 kinase, primary screen, biochemical, high-throughput, luminescence (AID 604).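 Also: plate controls were DMSO wells for no effect and Y-27632 control wells after no-enzyme background subtraction for full effect.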 The note with it: purified ROCK2, Kinase-Glo ATP depletion luminescence; at 6 µM; active compounds read high. (In general: Kinase-Glo measures the ATP left after a reaction by luminescence.)
Sequence of Rho-associated protein kinase 2 (Homo sapiens) (O75116 whole entry, looked up): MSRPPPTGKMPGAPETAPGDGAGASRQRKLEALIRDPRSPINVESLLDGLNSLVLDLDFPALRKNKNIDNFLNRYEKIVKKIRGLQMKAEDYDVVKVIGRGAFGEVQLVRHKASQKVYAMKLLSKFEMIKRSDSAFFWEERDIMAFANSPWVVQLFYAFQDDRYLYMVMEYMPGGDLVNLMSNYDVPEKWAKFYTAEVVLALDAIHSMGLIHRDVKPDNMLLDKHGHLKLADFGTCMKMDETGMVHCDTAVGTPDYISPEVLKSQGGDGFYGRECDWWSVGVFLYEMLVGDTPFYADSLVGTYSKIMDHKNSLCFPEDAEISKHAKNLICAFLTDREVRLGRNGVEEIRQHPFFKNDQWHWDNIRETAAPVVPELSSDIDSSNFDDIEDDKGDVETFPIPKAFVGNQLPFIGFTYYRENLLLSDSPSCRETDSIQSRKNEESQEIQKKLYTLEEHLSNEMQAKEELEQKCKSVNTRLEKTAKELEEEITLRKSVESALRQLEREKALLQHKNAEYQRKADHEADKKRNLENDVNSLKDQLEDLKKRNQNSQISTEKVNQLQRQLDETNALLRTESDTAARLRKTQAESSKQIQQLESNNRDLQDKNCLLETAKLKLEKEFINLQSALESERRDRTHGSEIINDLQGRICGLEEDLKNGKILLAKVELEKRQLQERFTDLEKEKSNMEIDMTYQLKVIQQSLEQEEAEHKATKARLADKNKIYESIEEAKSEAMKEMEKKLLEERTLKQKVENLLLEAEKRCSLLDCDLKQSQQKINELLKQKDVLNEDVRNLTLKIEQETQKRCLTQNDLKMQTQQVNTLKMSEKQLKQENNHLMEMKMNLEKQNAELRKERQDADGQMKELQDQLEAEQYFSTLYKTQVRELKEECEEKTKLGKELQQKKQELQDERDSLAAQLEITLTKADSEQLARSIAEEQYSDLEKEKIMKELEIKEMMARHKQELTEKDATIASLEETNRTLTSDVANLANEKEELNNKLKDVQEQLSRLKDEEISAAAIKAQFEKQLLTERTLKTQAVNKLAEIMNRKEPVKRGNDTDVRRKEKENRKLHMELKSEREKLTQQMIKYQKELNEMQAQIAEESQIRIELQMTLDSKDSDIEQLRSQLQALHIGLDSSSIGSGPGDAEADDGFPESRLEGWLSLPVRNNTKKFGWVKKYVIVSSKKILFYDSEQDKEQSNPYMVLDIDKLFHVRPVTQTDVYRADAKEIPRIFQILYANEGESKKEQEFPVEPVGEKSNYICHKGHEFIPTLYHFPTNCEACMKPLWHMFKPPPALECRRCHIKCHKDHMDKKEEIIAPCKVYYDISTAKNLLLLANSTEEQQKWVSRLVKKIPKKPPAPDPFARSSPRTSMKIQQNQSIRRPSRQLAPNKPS
As a reminder, the inhibition is the change of the read-out against control, counted positive when it falls. In the case of `O=C(Nn1cnc2ccccc2c1=O)c1ccc(F)cc1Cl`, the inhibition was 4.2%.
Regarding `COC(=O)c1[nH]c2ccccc2c1NS(=O)(=O)c1ccc(OC)cc1OC`, the inhibition was 5.9%.
For `CCCCC(=O)N1CC2(C)CN(C(=O)CCCC)CC(C)(C1)C2=O`, the inhibition is 3.9%.
Take `CC1CCCN(c2ccc(C(=O)NCCc3ccccc3)cn2)C1` (stereo not drawn): the inhibition was 7.3%.
`O=C(CN(Cc1ccccc1)C(=O)c1ccc2c(c1)OCCO2)NCc1ccc2c(c1)OCO2`: the inhibition is 5.9%.
As to `COc1ccc(-c2[nH]nc3c2C(c2ccncc2)C(C#N)=C(N)O3)cc1` (stereo not drawn), the inhibition is -0.8%.
In the case of `COc1cc(N=Cc2c(O)[nH]c3ccccc23)cc(OC)c1OC` it was 58.4% (active).
On to `CCOc1ccc2[nH]c(=O)c(CN(CCCO)C(C)=O)cc2c1`, for which the inhibition was -4.4%.
Regarding `Cc1cc(C(=O)CC#N)c(C)n1CC(F)(F)F`, the inhibition is 3.3%.
In the case of `Fc1ccc(Cn2nnnc2C(c2cccs2)N2CCCCCC2)cc1` (stereo not drawn), the inhibition is 4.1%.
Turning to `O=C(CC1Nc2ccccc2NC1=O)Nc1ccccc1` (stereo not drawn), the inhibition was 3%.
With `Cc1ccsc1-c1nc(CSCC(=O)NCCN2CCCC2)c(C)o1` the figure was -0.8%; with `O=C(CC1N=C2c3ccccc3N=C(SCc3ccccc3Cl)N2C1=O)NCc1ccco1` (stereo not drawn), 2.8%.
Regarding `O=C(c1cccs1)N(C(=O)c1cccs1)c1ccccn1`, the inhibition is 3.6%.
With `CCC(C)(NC(=O)c1ccccn1)C(=O)NC1CCCCC1` (stereo not drawn) the figure was -0.8%; with `CCOC(=O)N1CCN(Cc2nc3c(c(=O)n(C)c(=O)n3C)n2Cc2ccccc2)CC1`, 2.4%.
For the compound `CC(C)C1Cc2c(sc3c2c(=O)n(-c2ccccc2)c2nncn32)CO1` (stereo not drawn), the inhibition was 5.5%.
With `CCN(CC)CCN1C(=O)C(=O)/C(=C(/O)c2ccc(OC)c(OC)c2)C1c1ccccn1` (stereo not drawn) the figure was 1.6%.
`Brc1cnc(N2CCCC2)nc1N1CCCCC1`: the inhibition was 2%.
Take `CCCCCCn1c(SCC(=O)c2ccccc2)nc2c1c(=O)[nH]c(=O)n2C`: the inhibition was 6.3%.
Regarding `O=c1[nH]c(=O)n(Cc2ccco2)c2c1C(C(F)(F)F)(C(F)(F)F)N=C(c1ccco1)N2`, the inhibition was 5%.
For `CC(C)OCCCNc1nc2c(c(=O)n(Cc3ccccc3F)c(=O)n2C)n1C`, the inhibition is -0.3%.
With `Cc1ccc(S(=O)(=O)N2CCCC2C(=O)NCc2ccco2)cc1` (stereo not drawn), the inhibition was -1.2%.
Turning to `CCn1c(=N)n(CC(=O)c2cccc(OC)c2)c2ccccc21`, the inhibition was -1.1%.
In the case of `O=C(/C(=N\O)n1cncn1)c1ccc(Br)cc1Br` it was -2.8%; in that of `Cc1ccc(O)c(NC(=O)COc2cc(C)ccc2C)c1`, 3.2%; in that of `O=S(=O)(Nc1ccccn1)c1ccc(Oc2ccccc2)cc1`, -6.5%.
Regarding `CCCn1cc(SCC(N)=O)c2ccccc21`, the inhibition is 4.9%.
`O=C(Nc1nc(-c2ccncc2)cs1)C1COc2ccccc2O1` (stereo not drawn): the inhibition is 114% (active).
Turning to `CCn1c(CSc2ncccn2)nnc1SCC(=O)N1c2ccccc2CC1C` (stereo not drawn), the inhibition is 1.2%.
In the case of `O=C(c1cc(-c2ccccc2O)on1)N1CCCC1` it was -1.5%; in that of `O=C(c1ccco1)N1CCN(C(=O)C2c3ccccc3Oc3ccccc32)CC1`, -3.5%.
`COC(=O)c1cc(OC)c(OC)cc1NC(=O)C1CCCO1` (stereo not drawn): the inhibition is 5.6%.
As to `COc1ccc2[nH]c3ccc(OC)cc3c2c1`, the inhibition was 5.6%.
In the case of `CCOc1ccc(CCNC(=O)C(CC)n2nc(C)n3c(cc4sccc43)c2=O)cc1OCC` (stereo not drawn) it was -3.8%; in that of `COc1ccc(N2C(=O)C3CCCN3C2c2cccs2)cc1` (stereo not drawn), -2.8%.
As for `COc1ccc(OC)c(N=Cc2c(O)[nH]c3ccccc23)c1`, the inhibition is 12.3%.
On to `COc1ccc(CNC(=O)c2cc3c(=O)n4ccccc4nc3n(CC3CCCO3)c2=N)cc1` (stereo not drawn), for which the inhibition was 5.4%.
In the case of `COc1ccc(N2C(=O)CC(N3CCC(C(N)=O)CC3)C2=O)cc1` (stereo not drawn) it was -1.8%.
With `N#CCCN1CCN(S(=O)(=O)c2ccc(S(=O)(=O)NC3CC3)cc2)CC1` the figure was 1.7%; with `CC1Cc2ccccc2N1C(=O)CSc1nnc(-c2ccc(S(=O)(=O)N3CCCCC3)cc2)o1` (stereo not drawn), -4.4%.
In the case of `O=C(CSc1nnc(-c2cccnc2)n1Cc1ccco1)c1ccc(Cl)cc1`, the inhibition is 2.8%.
For the compound `CCCCCCn1c(CN2CCCCC2)nc2c1c(=O)n(C)c(=O)n2C`, the inhibition is -1.3%.
In the case of `Cc1nnc(NC2=NCCCCC2)o1`, the inhibition is -0.7%.
Take `O=C1c2oc3ccccc3c(=O)c2C(c2cccc(O)c2)N1c1ccccn1` (stereo not drawn): the inhibition is 1%.
For the compound `CCOC(=O)Cc1csc(NC(=O)CN(C)S(=O)(=O)c2ccc3c(c2)CCC(=O)N3)n1`, the inhibition was 2.4%.
As to `C#CCN1CC(C)/C(=N/O)CC1C` (stereo not drawn), the inhibition was 3.7%.
Consider `NC(=O)Cn1c(=O)oc2ccccc21`, for which the inhibition was -2%.
Take `CCOC(=O)CSc1nnc(NC(=O)c2cccc(S(=O)(=O)N3CCCC3)c2)s1`: the inhibition is -2.8%.
Take `Cc1ccc(N2CCN(S(=O)(=O)N(C)C)CC2)cc1Cl`: the inhibition is 8.1%.
As to `CC(C)=C(NC(=O)c1ccco1)C(=O)NCCc1nc2ccccc2[nH]1`, the inhibition is 1.2%.
Take `CCN1CCN(Cc2nc3c(c(=O)n(C)c(=O)n3C)n2CC(=O)c2ccccc2)CC1`: the inhibition was -1.1%.
With `N#CCCn1cnc2ccccc21` the figure was 0.3%.
As to `CCNS(=O)(=O)c1ccc(NC(=O)Nc2cccc(OC)c2)cc1`, the inhibition was 2.5%.
Regarding `Cc1cccc(OCc2nnc(SCC(=O)N3CCN(C(=O)c4ccco4)CC3)n2C)c1C`, the inhibition was 3.2%.
For `Cc1cc(=O)[nH]c(SCC(=O)N2c3ccccc3CC2C)n1` (stereo not drawn), the inhibition is -3.6%.
`CC(=O)c1ccc(NC(=O)N[C@@H](Cc2ccccc2)C(=O)O)cc1`: the inhibition was -0.8%.
Take `Cc1ccc(N(CC(O)CN2CCCC2)S(=O)(=O)c2ccccc2)cc1` (stereo not drawn): the inhibition was 1.4%.
Consider `O=C1CCCC2=C1C(c1cccs1)n1nc(SCc3ccccc3)nc1N2` (stereo not drawn), for which the inhibition is 2%.
In the case of `Cc1cccc(Cn2c(N3CCN(c4ccccc4)CC3)nc3c2c(=O)n(C)c(=O)n3C)c1` it was 5.3%; in that of `COc1ccccc1CNC(=O)Cn1cc2c(n1)CCCC2`, 2.7%.
As for `CCOC(=O)C1CCN(C(=O)C2CCN(S(=O)(=O)CC)CC2)CC1`, the inhibition was -1.2%.
As to `CCOC(=O)c1csc(NC(=O)c2ccc(S(=O)(=O)N3CCCC3)cc2)n1`, the inhibition was -1.1%.
With `O=C(c1ccco1)N1CCN(C(=O)c2ccc(COc3ccc(F)cc3)o2)CC1` the figure was -1.9%.
As to `COc1cc2c(cc1OC)C(c1ccncc1)CC(=O)N2` (stereo not drawn), the inhibition is 9.6%.
For `Cc1cccc(NC(=O)CSc2nnc(CCCCCNC(=O)OC(C)(C)C)o2)c1C`, the inhibition is 3.8%.
Turning to `CCOc1ccccc1N(CC(=O)NC1CCCCC1)C(=O)CCCC(=O)Nc1ccccn1`, the inhibition was 4.8%.
On to `CCCC(=O)Nc1ccc(Cl)c(NC(=O)c2ccc(Br)o2)c1`, for which the inhibition was -0.6%.
In the case of `CC1(C)CC(=O)C=C(NC2CC(C)(C)NC(C)(C)C2)C1` it was 5.7%; in that of `CN(C)/C=C1\C=C(c2ccccc2)OC1=O`, 0.1%.
On to `O=C(C(NS(=O)(=O)c1cccc2nsnc12)c1ccccc1)N1CCN(c2ccccn2)CC1` (stereo not drawn), for which the inhibition was 6.9%.
As for `CCOC(=O)C1=C(C)NC(C)=C(C(=O)OCC)C1c1ccccn1`, the inhibition was -6.7%.
Consider `CC1=C(C(=O)OCc2ccccc2)C(c2ccco2)n2ncnc2N1` (stereo not drawn), for which the inhibition is -9.2%.
Consider `O=C1CC(c2ccccc2)CC(O)=C1C=NCCN1CCOCC1` (stereo not drawn), for which the inhibition was 3.3%.
In the case of `CCn1nc(NC(=O)c2ccco2)c2cc3ccc(C)cc3nc21` it was -4.9%; in that of `c1ccc2c(NCC3CCCO3)nc(-c3ccncc3)nc2c1` (stereo not drawn), 5.5%.
In the case of `CCOc1ncccc1C(=O)OCc1cn2cc(Cl)ccc2n1` it was 12.7%.
In the case of `C=CCn1cnc2scc(-c3ccccc3)c2c1=O` it was 1.2%.
